Measurements taken from the supplement of paper PMC6607015.
Structures can show the parent of a compound that is named as a salt.

Key:
Conditions in all cases: compound concentration in added solution (µM; 5 µl added to 20 µl cells): 10; 18 h
[1] = test system: A431; experiment: LBPA endosome anti-LBPA integrated intensity (sum per cell), Z-score; higher = more LBPA staining
Procedure, shortened: (§1)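 After 18 h on 5 µl of 10 µM compound solution in duplicate 384-well imaging plates, HeLa MZ or A431 cells, seeded at 3,500 per well in 20 µl, were fixed with 4% PFA. They were then labelled with 6C4 anti-LBPA antibody, filipin, propidium iodide and CellTracker green, and four 20× fields were recorded per well. Integrated LBPA or filipin intensity per cell, whole-cell or within LBPA endosomes, came from MetaXpress segmentation and was normalised to Z-scores in AcuityXpress.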

[2] = test system: HeLa MZ; experiment: as above
Procedure, shortened: as §1

[3] = test system: A431; experiment: whole-cell filipin (free cholesterol) integrated intensity, Z-score; higher = more cholesterol staining
Procedure, shortened: as §1

[4] = test system: HeLa MZ; experiment: as above
Procedure, shortened: as §1

[5] = test system: A431; experiment: filipin (cholesterol) integrated intensity within LBPA endosomes, Z-score; higher = more cholesterol in LBPA endosomes
Procedure, shortened: as §1

[6] = test system: HeLa MZ; experiment: as above
Procedure, shortened: as §1

| Structure (SMILES) | LBPA endosome anti-LBPA integrated intensity (z-score) [1] | LBPA endosome anti-LBPA integrated intensity (z-score) [2] | whole-cell filipin (z-score) [3] | whole-cell filipin (z-score) [4] | filipin (z-score) [5] | filipin (z-score) [6] |
| --- | --- | --- | --- | --- | --- | --- |
| Cn1c([N+](=O)[O-])cnc1COC(N)=O [Ronidazole] | -0.617 | -0.899 | -0.075 | -0.4 | -0.579 | -0.485 |
| Cc1c(O)c(=O)n(-c2ccccc2)n1C [Antipyrine, 4-hydroxy] | -0.407 | -0.193 | -0.48 | 0.114 | -0.485 | -0.43 |
| CCC1=C(C)CN(C(=O)NCCc2ccc(S(=O)(=O)NC(=O)N[C@H]3CC[C@H](C)CC3)cc2)C1=O [Glimepiride] | -0.623 | -0.491 | -0.412 | -0.0517 | -0.467 | -0.486 |
| Cc1ccc(Cl)c(Nc2ccccc2C(=O)O)c1Cl [Meclofenamic acid sodium salt monohydrate] | -0.528 | -0.676 | -0.856 | -0.416 | -0.531 | -0.606 |
| CC(=O)NS(=O)(=O)c1ccc(N)cc1 [Sulfacetamide sodic hydrate] | -0.453 | -0.433 | -0.701 | -0.53 | -0.475 | -0.628 |
| CC(C)NC[C@H](O)COc1cccc2ccccc12 [(S)-propranolol hydrochloride] | -0.105 | 1.72 | 0.666 | -0.426 | -0.189 | 0.093 |
| CN1[C@@H]2CC[C@H]1C[C@@H](OC(c1ccccc1)c1ccccc1)C2 [Benztropine mesylate] | 2.51 | 2.77 | 3.07 | 3.74 | 2.51 | 2.8 |
| CN1CCN(c2c(F)cc3c(=O)c(C(=O)O)cn4c3c2SCC4)CC1 [Rufloxacin] | -0.614 | -0.736 | 0.0183 | -0.289 | -0.534 | -0.17 |
| C[C@]12CCC(=O)C=C1C=C[C@@H]1[C@@H]2CC[C@@]2(C)[C@H]1CC[C@@]21CCC(=O)O1 [Canrenone] | -0.209 | 1.1 | 0.452 | 1.37 | -0.0815 | 0.168 |
| COc1ccc(CC2c3cc(OC)c(OC)cc3CC[N+]2(C)CCC(=O)OCCCCCOC(=O)CC[N+]2(C)CCc3cc(OC)c(OC)cc3C2Cc2ccc(OC)c(OC)c2)cc1OC (stereo unspecified) [Atracurium besylate] | -0.229 | -0.154 | -0.0896 | -0.584 | -0.0589 | 0.0777 |
| Cc1cccc(N(C)C(=S)Oc2ccc3ccccc3c2)c1 [Tolnaftate] | 0.133 | 0.375 | -0.581 | -0.535 | -0.301 | -0.655 |
| NCc1ccccc1CC(=O)N[C@@H]1C(=O)N2C(C(=O)O)=C(CSc3nnnn3CC(=O)O)CS[C@H]12 [Ceforanide] | -0.318 | -0.0362 | -0.326 | -0.285 | -0.513 | -0.563 |
| C=CC1=C(C(=O)O)N2C(=O)[C@@H](NC(=O)/C(=N\O)c3csc(N)n3)[C@H]2SC1 [Cefdinir] | -0.422 | -0.414 | -0.315 | -0.322 | -0.385 | -0.46 |
| NNC(=O)c1ccncc1 [Isoniazid] | -0.56 | -1.34 | -0.938 | -1.09 | -0.477 | -0.667 |
| O=C(O)CCNC(=O)c1ccc(/N=N/c2ccc(O)c(C(=O)O)c2)cc1 [Balsalazide Sodium] | -0.394 | -0.755 | -0.213 | 0.475 | -0.386 | -0.346 |
| O=C(O)[C@H]1/C(=C/CO)O[C@@H]2CC(=O)N21 [Potassium clavulanate] | -0.48 | -0.536 | 0.227 | -0.0014 | -0.358 | -0.433 |
| CN1Cc2c(N)cccc2C(c2ccccc2)C1 (stereo unspecified) [Nomifensine maleate] | -0.419 | 0.114 | -0.627 | -0.396 | -0.47 | -0.516 |
| CC(=O)O[C@H]1C[C@@]2(C)[C@@H](C[C@@H](O)[C@H]3[C@@]4(C)CC[C@@H](O)[C@@H](C)[C@@H]4CC[C@@]32C)/C1=C(\CCC=C(C)C)C(=O)O [Fusidic acid sodium salt] | -0.322 | 0.503 | -0.581 | 0.0569 | -0.49 | -0.416 |
| CCCCCN(CCCCC)C(=O)C(CCC(=O)O)NC(=O)c1ccc(Cl)c(Cl)c1 (stereo unspecified) [Lorglumide sodium salt] | -0.556 | 0.0228 | -0.478 | -0.52 | -0.482 | -0.502 |
| CC(C)(C)NCC(O)COc1cccc2c1CCC(=O)N2 (stereo unspecified) [Carteolol hydrochloride] | -0.364 | 0.373 | -0.558 | -0.304 | -0.479 | -0.264 |
| NS(=O)(=O)c1cc(C(=O)O)c(NCc2ccco2)cc1Cl [Furosemide] | -0.539 | -0.705 | -0.993 | -0.823 | -0.572 | -0.492 |

| Structure (SMILES) | LBPA endosome anti-LBPA integrated intensity (z-score) [1] | LBPA endosome anti-LBPA integrated intensity (z-score) [2] | whole-cell filipin (z-score) [3] | whole-cell filipin (z-score) [4] | filipin (z-score) [5] | filipin (z-score) [6] |
| --- | --- | --- | --- | --- | --- | --- |
| CC[C@H](C)[C@H](N)C1=N[C@H](C(=O)N[C@@H](CC(C)C)C(=O)N[C@H](CCC(=O)O)C(=O)N[C@H](C(=O)N[C@H]2CCCCNC(=O)[C@H](CC(N)=O)NC(=O)[C@@H](CC(=O)O)NC(=O)[C@H](Cc3cnc[nH]3)NC(=O)[C@@H](Cc3ccccc3)NC(=O)[C@H]([C@@H](C)CC)NC(=O)[C@@H](CCCN)NC2=O)[C@@H](C)CC)CS1 [Bacitracin] | -0.168 | 0.277 | -0.0253 | 0.293 | -0.368 | -0.388 |
| C=CCOC(Cn1ccnc1)c1ccc(Cl)cc1Cl (stereo unspecified) [Enilconazole] | -0.206 | -0.741 | 0.571 | 0.192 | -0.128 | -0.352 |
| CCOC(=O)C1=C(C)NC(C)=C(C(=O)OCC)C1c1ccccc1/C=C/C(=O)OC(C)(C)C [Lacidipine] | 0.359 | 1.4 | 0.71 | 1.28 | 0.446 | 0.927 |
| CC(C)(C)NC(=O)[C@@H]1C[C@@H]2CCCC[C@@H]2CN1C[C@@H](O)[C@H](Cc1ccccc1)NC(=O)[C@H](CC(N)=O)NC(=O)c1ccc2ccccc2n1 [Saquinavir mesylate] | 0.938 | 0.684 | 1.12 | 0.276 | 0.903 | 0.906 |
| CCCN(CCC)CCc1cccc2c1CC(=O)N2 [Ropinirole HCl] | -0.0677 | 0.764 | -0.368 | 0.26 | -0.342 | 0.248 |
| Clc1ccc2c(c1)CCc1cccnc1C2=C1CCNCC1 [Desloratadine] | 3.93 | 2.5 | 1.63 | 0.223 | 2.69 | 2.81 |
| O=C1C(O)=C([C@H]2CC[C@H](c3ccc(Cl)cc3)CC2)C(=O)c2ccccc21 [Atovaquone] | -0.63 | -0.824 | -0.408 | -0.361 | -0.555 | -0.654 |
| COc1cc(C(=O)OCCCN2CCCN(CCCOC(=O)c3cc(OC)c(OC)c(OC)c3)CC2)cc(OC)c1OC [Dilazep dihydrochloride] | 3.35 | 1.34 | 3.19 | 3.53 | 3.75 | 4.35 |
| Cn1cnc2c1c(=O)[nH]c(=O)n2C [Theobromine] | -0.566 | -1.37 | -0.361 | -0.586 | -0.492 | -0.483 |
| CC(C)NCC(O)c1ccc(O)c(O)c1 (single isomer, unassigned; (+)) [(+)-Isoproterenol (+)-bitartrate salt] | -0.327 | 0.363 | -0.262 | -0.346 | -0.516 | -0.475 |
| Cc1ncc(CO)c(CO)c1O [Pyridoxine hydrochloride] | -0.469 | -0.56 | -0.385 | -0.528 | -0.475 | -0.596 |
| CCC(=O)O[C@]1(C(=O)SCF)[C@H](C)C[C@H]2[C@@H]3C[C@H](F)C4=CC(=O)C=C[C@]4(C)[C@@]3(F)[C@@H](O)C[C@@]21C [Fluticasone propionate] | -0.0811 | 0.00943 | 0.193 | -0.0272 | -0.0798 | -0.437 |
| COc1ccccc1Oc1c(NS(=O)(=O)c2ccc(C(C)(C)C)cc2)nc(-c2ncccn2)nc1OCCO [Bosentan] | -0.54 | -0.445 | -0.199 | 0.0121 | -0.493 | -0.438 |
| CN(C)C/C=C(/c1ccc(Br)cc1)c1cccnc1 [Zimelidine dihydrochloride monohydrate] | -0.281 | 0.0916 | -0.265 | -0.387 | 0.179 | 0.387 |
| Cc1cc2c(s1)Nc1ccccc1N=C2N1CCN(C)CC1 [Olanzapine] | 0.0572 | 1.62 | 0.197 | 0.311 | 0.151 | 0.615 |
| CO[C@@]1(NC(=O)C2SC(=C(C(N)=O)C(=O)O)S2)C(=O)N2C(C(=O)O)=C(CSc3nnnn3C)CS[C@@H]21 (stereo partly specified) [Cefotetan] | -0.675 | -1.41 | -0.843 | -0.864 | -0.604 | -0.594 |
| CN(C)CCN(Cc1ccc(Cl)cc1)c1ccccn1 [Chloropyramine hydrochloride] | 0.629 | 4.98 | 1.63 | 5.51 | 1.05 | 1.3 |
| Cc1ccc(N(CC2=NCCN2)c2cccc(O)c2)cc1 [Phentolamine hydrochloride] | -0.384 | 0.635 | -0.578 | -0.161 | -0.477 | -0.0953 |
| O=C(O)Cc1ccccc1Nc1c(Cl)cccc1Cl [Diclofenac sodium] | -0.542 | -0.789 | -0.65 | -0.702 | -0.505 | -0.603 |
| CC(=O)OCC(=O)[C@@]1(O)[C@H](C)C[C@H]2[C@@H]3CCC4=CC(=O)C=C[C@]4(C)[C@@]3(F)[C@@H](O)C[C@@]21C [Dexamethasone acetate] | -0.279 | -0.245 | -0.619 | -0.504 | -0.34 | -0.593 |
